aSyn UTR act = Activators working through SNCA 5'UTR binding (MLPCN) | activity score, % (tested at 7.5 µM), hits read low | AID 1814 | actives 7.1% (n = 300,000) | alpha-synuclein 5'UTR reporter, activators screen; in the data active = activity score below about -60%
Numbers without * were called inactive. These entries were drawn from the full list.

SMILES	aSyn UTR act
Brc1c(CSc2nc3ccccc3o2)nc2ncccn12	-117.7*
CN(C)c1ccc(/C=N\Nc2ccccn2)cc1	-231.6*
CC(C)Cc1cc(C(=O)NCc2cccs2)no1	-164.4*
COc1ccccc1NC(=O)c1coc(=O)c(Br)c1	-63.2*
COc1cccc(NC(=O)c2ccc(CN3CCc4ccccc4C3)cc2)c1	-104.3*
Cc1cc(=O)[nH]c(SCCOc2ccc3c(c2)CCC3)n1	-107.5*
O=C(CCNS(=O)(=O)c1cccs1)N1CCCCCC1	-102.4*
CC(C)(C)N1C(=O)c2ccc(C(=O)Nc3ccc(O)cc3)cc2C1=O	-87.2*
Cc1cc(=O)oc2cc(NC(=O)c3cc4ccccc4o3)ccc12	-93.7*
CC1CC(=O)NN=C1c1ccc(NCCO)c([N+](=O)[O-])c1 (stereo not given)	76.1
FC(F)Oc1ccccc1/C=N/n1cnc2ccccc21	-191.1*
Clc1ccccc1-c1nc(-c2cccnc2)no1	-103.9*
CCN1CCN(c2cc(C)c3cc(NC(=S)N4CCCCC4)ccc3n2)CC1	-85.3*
Cc1ccc(NC(=S)NC(=O)c2ccc(F)cc2)cc1S(=O)(=O)Nc1cccc(Cl)c1	81.3
COc1ccc2c(c1)C(=O)/C(=C/C=C/c1ccccc1)CC2	-115.3*
Cc1ccc(-c2nc(-c3cccnc3)no2)cc1	-78.1*
CNc1ccc(/C=C/C(=O)c2ccc3c(c2)OCCO3)cc1[N+](=O)[O-]	-64.3*
CN(C)c1ncnc2c1ncn2C1OC(CO)C(O)C1O (stereo not given)	108.0
Cc1c(C(=O)Nc2ccccc2)cnn1-c1ccccc1	-67.6*
Cc1cc(CNC(=O)COc2ccccc2F)c2ccccc2n1	-95.6*
COC(=O)c1cc(NC(=O)c2c(Cl)nc3sccn23)cc(C(=O)OC)c1	79.5
O=C(Nc1ccccc1)c1cnc2n(c1=O)CCS2	-100.4*
COc1ccc(-n2cc(-c3ccc(Cl)cc3)[nH]c2=S)cc1	-91.1*
CC(=O)Nc1ccc(S(=O)(=O)NC(CC(=O)NCCc2ccccc2)C(C)C)cc1 (stereo not given)	-109.4*
Cc1ccc2c(COC(=O)c3ccccc3Cl)cc(=O)oc2c1	-135.5*
SMILES	aSyn UTR act
Cc1ccc(-c2cn(-c3ccccc3F)c(=S)[nH]2)cc1	-124.0*
COc1ccc(-n2ncc3c(NCc4cccs4)ncnc32)cc1	-170.7*
O=C(NC(=S)Nc1ccc2c(c1)OCO2)c1ccc(Cl)cc1	-143.2*
O=C(Nc1cccc(Cl)c1Cl)c1ccc(-c2ccccc2)cc1	-158.8*
COc1ccccc1OCCSc1nnnn1C1CCCCC1	-81.4*
COc1cc(/C=N/NC(=O)CN2CCCCC2)ccc1OCc1ccccc1	-136.6*
CN(C)CCCN(C(=O)CCc1ccccc1)c1nc2ccc(Cl)cc2s1	109.5
Cc1cc(C)nc(Nc2ccc(C)c([N+](=O)[O-])c2)n1	-99.4*
CCCn1nnc(NC(=O)c2sc3ccccc3c2Cl)n1	-104.1*
Nc1nc2ccccc2n1/N=C/c1ccc([N+](=O)[O-])s1	83.4
C/C(=N\Nc1ccc(C(=O)O)cc1)c1ccc2c(c1)Nc1ccccc1S2	-109.5*
CCOc1ccc(-c2cc(C(=O)NN)[nH]n2)cc1	-68.6*
O=C(Nc1ccc(CN2CCOCC2)cc1)c1cc2ccccn2n1	71.7
CCSc1nnc(NC(=O)c2ccccn2)s1	66.7
Oc1c(N=NC(=S)Nc2ccccc2F)c2ccccc2n1Cc1ccccc1F	86.8
Cn1c(=N)n(CC(=O)c2cccs2)c2ccccc21	-92.1*
Cc1ccc(-c2cc(-c3ccccc3[N+](=O)[O-])[nH]n2)c(O)c1	-343.4*
CN(C)Cc1c(C(=O)N/N=C/c2ccccc2OCc2c(F)cccc2Cl)nnn1-c1nonc1N	-71.7*
Oc1ccc(/C=C/c2ccnc3ccccc23)cc1	-112.4*
COc1cccc(NC(=O)COc2ccc3c(c2)CCC3)c1	-65.2*
O=C1c2ccccc2NC(c2cccc([N+](=O)[O-])c2)N1CCc1ccccc1 (stereo not given)	-136.4*
Oc1ccc(N=Nc2n[nH]c(-c3ccccc3)n2)cc1	-84.8*
O=C(Nc1cccc(N2CCCC2)c1)c1cccs1	-66.0*
COc1ccc(-c2coc3cc(OC4OC(CO)C(O)C(O)C4O)ccc3c2=O)cc1 (stereo not given)	-123.9*
Cc1cccc(C=Nc2ccccc2C(N)=O)c1	-69.8*
SMILES	aSyn UTR act
CCOc1ccc(-c2nnc(SCC(=O)N3CCOCC3)o2)cc1	-113.3*
CC(=O)c1ccc(NC(=S)N2CCCC(CO)C2)cc1 (stereo not given)	-82.3*
Cc1cccc2cc(C#N)c(SCC#N)nc12	84.9
COc1ccc(-c2cc(-c3ccc(Cl)cc3)n[nH]2)c(O)c1	-201.8*
N/C(=N\OCc1ccc([N+](=O)[O-])cc1)c1ccccn1	112.1
CC(C)(C)c1ccc(C(=O)c2cn[nH]c2-c2ccccc2O)cc1	-133.5*
Cc1ccccc1/C=C/c1nc2ccccc2c(=O)[nH]1	-324.0*
O=c1c2ccccc2c(-c2ccc(O)cc2)nn1-c1cccc(C(F)(F)F)c1	52.2
COCCNC(=O)C(c1ccncc1)N(Cc1ccccc1)C(=O)Cn1nnc2ccccc21 (stereo not given)	-81.6*
O=C(NC1=NCCS1)c1ccc(Cl)cc1	-180.5*
CC(C)(C)c1ccc(/C=C2\SC(=O)N(CCNC(=O)c3cccc(S(=O)(=O)N4CCOCC4)c3)C2=O)cc1	-89.2*
COc1cc2c(cc1NC(=O)COC(=O)Cn1cnc3ccccc31)oc1ccccc12	-75.8*
O=C(Nc1ccc(CN2CCOCC2)cc1)c1ccc(-c2cccc(Cl)c2)o1	-83.4*
Nc1c(-c2ccccc2)cnn1-c1cccc(C(F)(F)F)c1	-204.7*
COc1ccccc1NC(=O)C(=O)N/N=C(\C)CC(=O)Nc1ccc(OCc2ccccc2)cc1	-61.6*
COc1cc([N+](=O)[O-])ccc1NC(=O)Nc1ccc2c(c1)OCCO2	-72.4*
C/C(NC(=O)c1cccs1)=C1\C(=O)C[C@@H]2[C@H]1C2(C)C	-117.6*
Cc1ccc(NC(=O)c2cccc(OC(F)F)c2)c(OC(F)F)c1	-70.7*
COc1ccc(C(=O)Nc2nnc(-c3ccccc3)s2)cc1	-189.4*
CCCS(=O)(=O)N1CCC(C(=O)NC2CCC(C)CC2)CC1 (stereo not given)	-64.0*
COc1cc(/C=N/Nc2ccccn2)ccc1O	-90.7*
CC(C)c1ccc(-c2cc(C(=O)N3N=C(C(F)F)CC3(O)C(F)F)c3ccccc3n2)cc1 (stereo not given)	-166.0*
O=C(N/N=C\c1c(O)ccc2ccccc12)c1ccc(S(=O)(=O)N2CCCCC2)cc1	114.4
O=C(Nc1cnc2ccccc2c1)c1ccco1	-94.9*
Cc1ccc2nc(-c3cccc(NC(=O)c4ccc5c(c4)OCCO5)c3)oc2c1	-86.6*
SMILES	aSyn UTR act
COc1ccccc1NC(=O)COc1ccccc1C(=O)c1cnn(-c2ccccc2)c1	-135.7*
Cc1nc(-c2cc(-c3ccc(Cl)cc3)no2)cs1	-137.0*
O=c1oc2ccccc2cc1-c1nc(-c2cccs2)cs1	-132.7*
O=C(Nc1ccc(NC(=O)c2cccs2)cc1Cl)c1ccco1	-154.0*
O=C(Nc1nccs1)c1sc2cc(Cl)ccc2c1Cl	-115.2*
N/C(=N\OC(=O)Cc1cccs1)c1ccccc1	-213.9*
Cc1ccnc(NC(=O)C2CCN(S(=O)(=O)c3ccc(C)c(C)c3)CC2)c1	-80.9*
COc1ccc2[nH]c(N=Nc3ccccc3C)c(O)c2c1	-207.4*
O=C(Nc1cccc(F)c1)Nc1ccccn1	-152.7*
O=C1CNC(=S)N1c1nc(-c2ccccc2)cs1	-140.6*
O=S(=O)(NCc1cn2ccccc2n1)c1cccs1	-63.8*
O=C(Nc1cccs1)Nc1ccccc1Cl	-70.5*
